Screening data: PubChem, National Center for Advancing Translational Sciences (NCATS)
HT1080 IDH1KD tx: HT-1080 IDH1 knockdown cell toxicity (counter line) | HT-1080 IDH1 knockdown viability, ATP luminescence, 48 h | Potency, µM (doses to about 46.1 µM), for the others: top-dose activity, negative = toxicity, actives largely listed as cytotoxic | hit rate 2% among 360,000 | AID 686971;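 further: 0% = DMSO wells and -100% = cell-free medium wells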
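Assay cells: HT-1080 with IDH1 knockdown, 750 per well, RPMI/5% FBS. Exposure: 48 h at 37 °C following 2 h pre-incubation. Read: CellTiter-Glo luminescence; fitted concentration-response, curve class assigned.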
SW480 rerep: inducers of DNA re-replication in SW480 colon cancer cells; SW480 DNA re-replication, Hoechst DNA content imaging, 48 h; Potency, µM (doses to about 46.1 µM), for the others: top-dose re-replication activation, hits mostly activators; hit rate 1.8% among 340,000; further: % of control where 0% means no effect; nearly all actives have a fitted effect of over 55% in size
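Per well, 250 cells were exposed to pinned compound for 48 hr. Nuclear DNA was visualised with Hoechst (40 min, 37 C) and total object intensity recorded by fluorescence scanning.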
KB-3-1 tox: KB-3-1 parental cell cytotoxicity; KB-3-1 viability, CellTiter-Glo ATP luminescence, 72 h; hit rate 1.4% among 400,000; Potency, µM (highest dose often 46.1 µM), usual class: cytotoxic; further: on the % scale 0 is the no-effect control and ±100 the full control effect; nearly all actives have a fitted effect of over 60% in size
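KB-3-1 parental drug-naive adenocarcinoma cells in DMEM/10% FBS, incubated 72 h at 37 C with pin-transferred compounds across a concentration series. Viability by CellTiter-Glo luminescence; concentration-response curves fitted after normalization.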
MCF10A rerep: DNA re-replication induction in MCF 10a cells; hit rate 2.9% among 350,000; AID 624296; Potency, µM (top dose mostly 46.1 µM), without a hit: at the top dose activity, positive = re-replication, actives largely listed as activators; MCF 10A DNA re-replication, Hoechst nuclear intensity, 48 h; further: % of control where 0% means no effect; nearly all actives have a fitted effect of over 50% in size
KB-V1 MDR tox: kills drug-selected multidrug resistant KB-V1 cells | KB-V1 MDR cells viability, CellTiter-Glo, 72 h | Potency, µM (doses to about 46.1 µM), actives largely listed as cytotoxic | hit rate 3.4% among 400,000 | AID 1347076; further: on the % scale 0 is the no-effect control and ±100 the full control effect; nearly all actives have a fitted effect of over 60% in size
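Readout: CellTiter-Glo luminescence, 10 min after addition. Cells: KB-V1 MDR subline, 72 h at 37 degrees C with compound. Analysis: corrected, normalized data fitted to concentration-effect curves.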
HT1080-NT tox: kills 2HG-producing HT-1080-NT fibrosarcoma cells. HT-1080-NT fibrosarcoma viability, CellTiter-Glo ATP luminescence, 48 h. Potency, µM (top dose mostly 46.1 µM), inactives show at the highest dose activity, negative = less viability, usual class: cytotoxic. hit rate 1.6% among 360,000. AID 686970;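 further: NT is the 2HG producing partner of a matched IDH1 knockdown line; 0% = DMSO-treated cells and -100% = media-only wells without cells; nearly all actives have a fitted effect of over 55% in size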
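HT-1080-NT; 750 cells/well; 5% FBS RPMI; 48 h compound, 37 degrees C; CellTiter-Glo luminescence; curve fitting and curve-class assignment.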
* marks the source's active call; other numbers are inactive results; i = inactive; ? = inconclusive; . = no result shown. Compounds with a hit are over-represented: about 7.9% of the library has one in this group of screens. The call rests on the fitted dose curve; in most records, active means well fitted curve in the direction sought with a large enough effect; inconclusive means small, poorly fitted or top-dose-only effect, or another doubt; inactive means no such curve, though single readings can be large; an effect the other way counts as inactive or inconclusive. Potency means the concentration at half of the fitted maximal effect.

SMILES	HT1080 IDH1KD tx	SW480 rerep	KB-3-1 tox	MCF10A rerep	KB-V1 MDR tox	HT1080-NT tox
COc1nc(Cl)cn(-c2ccc(C)cc2)c1=O	5%	-6%	i	-5%	i	9%
O=C(CC(NC(=O)OCc1ccccc1)C(=O)OCc1ccccc1)OCc1ccccc1 (stereo not given)	11%	-3%	i	-5%	i	4%
Cc1oc2c(cc(NS(=O)(=O)c3cccs3)c3ccccc32)c1C(=O)OC(C)C	-15%	0%	i	13µM*	i	0%
O=C(O)C1CCC(N2C(=O)C3C4CCC(C4)C3C2=O)CC1 (stereo not given)	6%	-14%	i	-2%	i	25%
O=C(NCc1cccs1)c1cc(-c2ccccc2)nn1CC1CC(c2cccnc2)=NO1 (stereo not given)	13%	-30%	i	?	i	2%
Cc1cc(C(=O)NC(C)c2ccccc2)c2cc(F)ccc2n1 (stereo not given)	7%	-6%	i	-1%	i	-1%
CCCCCCc1nnc(NC(=O)OCC)s1	13%	-4%	i	7%	16µM*	-3%
CCOC(=O)C1=CN(Cc2ccco2)S(=O)(=O)N(CC)C1c1ccccc1 (stereo not given)	-17%	?	i	2%	i	-10%
CSCCC(NC(=O)COc1ccccc1)C(=O)N(C)Cc1c(F)cccc1Cl (stereo not given)	-4%	.	i	.	?	-6%
CCC1=NN(C(=O)CCc2ccccc2)C(O)(C(F)(F)F)C1 (stereo not given)	?	3%	i	?	i	-3%
COc1ccc(OCc2nc(C#N)c(N3CCN(c4ccc(OC)cc4)CC3)o2)cc1	3%	2%	i	-2%	?	1%
Cc1occc1C(=O)N/N=C/c1c(O)ccc2ccccc12	6.5µM*	0.52µM*	6.5µM*	?	?	?
COc1ccccc1[C@@H]1C(c2ccc(F)cc2)=NN(c2ccccc2)[C@H]1C(=O)N1CCOC1=O	-8%	21µM*	i	4.1µM*	i	-3%
Nc1nc2ccccc2cc1C(=O)NCCCCc1ccccc1	?	.	i	.	2.6µM*	?
Cc1nn(Cc2ccc(Cl)cc2)c(C)c1NC(=O)CSc1nc2c(c(C(F)(F)F)n1)CCc1ccccc1-2	2%	?	i	?	8.2µM*	3%
O=C(NCc1ccccc1)c1noc2c1CCCCC2	?	?	i	?	21µM*	?
Cc1ccc(C)c2[nH]c(=O)c(CCNC(=O)c3ccc(S(=O)(=O)N(C)C)cc3)cc12	-16%	2%	i	6%	i	-21%
CNC(=O)/C(C#N)=C/c1c(N2CC(C)OC(C)C2)nc2ccccn2c1=O (stereo not given)	26%	?	i	7.3µM*	i	10%
COCCCNCCOCCOc1ccc(C)cc1Br	-13%	-4%	i	0%	i	-5%
CC(=O)Nc1cccc(C(=O)/C=C/c2ccc(Br)cc2)c1	-1%	21µM*	i	5.8µM*	?	?
O=C(Nc1ccc(Cl)c(C(F)(F)F)c1)C1Cc2c(-c3ccc4c(c3)OCO4)ccnc2O1 (stereo not given)	21µM*	.	i	.	i	?
O=C(/C=C/c1ccc(S(=O)(=O)N2CCOCC2)cc1)Nc1ccc(F)c(F)c1F	-7%	-5%	?	3%	21µM*	-13%
Fc1ccccc1CNc1ncnc2sccc12	?	-19%	i	7%	i	-4%
COc1cc(CCC(=O)OCC(=O)Nc2sccc2C(N)=O)cc(OC)c1OC	-11%	16µM*	i	-20%	i	-7%
CCN1CCN(C(=O)Nc2cc(Cl)ccc2OC)CC1	21%	-8%	i	3.7µM*	i	12%
SMILES	HT1080 IDH1KD tx	SW480 rerep	KB-3-1 tox	MCF10A rerep	KB-V1 MDR tox	HT1080-NT tox
O=C(/C=C/c1ccco1)N1CCN(S(=O)(=O)/C=C/c2ccccc2)CC1	2%	-1%	i	11%	?	0%
NCC12CC3CC(C1)CC(c1ccc(Cl)cc1)(C3)C2	?	6%	i	?	?	23µM*
CC(C)CN(CC(C)C)C(=O)CN1C(=O)NC2(CCc3ccccc3C2)C1=O (stereo not given)	3%	1%	i	-6%	i	4%
O=C1NC(Cc2ccccc2)c2nc3ccc(Cl)cc3c(=O)n2-c2cc3ccccc3cc21 (stereo not given)	?	.	?	.	i	-19%
CCOC(=O)c1cnc2c(C)c(Cl)ccc2c1Nc1ccc(C)cc1C	.	.	i	.	i	.
CN1C(=O)C2(NC(=O)c3ccccc3N2C)c2ccccc21 (stereo not given)	0%	-6%	i	-5%	i	-6%
CN=C1SC(CC(=O)Nc2cccc(C(F)(F)F)c2)C(=O)N1C (stereo not given)	-15%	-11%	i	0%	15µM*	-12%
CC(=O)N1c2ccc(S(=O)(=O)N3CCC(C(=O)Nc4ccc(F)cc4)CC3)cc2CC1C (stereo not given)	-14%	-5%	i	5%	i	-2%
N#CC1=C(N)Oc2c(O)cc3ccccc3c2C1c1ccsc1 (stereo not given)	15µM*	?	?	?	?	21µM*
Cc1ccc(C)c(C(=O)COc2ccccc2[N+](=O)[O-])c1	?	?	i	?	i	-1%
COc1ccc(/C(O)=C2/C(=O)C(=O)N(c3ncccn3)C2c2ccc(OC)cc2)cc1 (stereo not given)	7%	3%	i	-29%	i	9%
O=S(Cc1cc(Sc2ccccc2)nc(-c2ccccc2)n1)c1ccccc1 (stereo not given)	?	?	?	23µM*	?	?
CCCCCC(=O)N1C[C@@H](n2cc(-c3ccc(F)cc3)nn2)[C@H](O)C[C@@H]1c1ccc(Cl)cc1	16µM*	.	?	.	?	?
O=C(CCNC(=O)c1ccc(Br)cc1)NCCCSc1ccccc1	-1%	1%	i	2%	i	-2%
NC(=O)CSc1nccn1Cc1ccc(Cl)cc1	12%	-1%	i	-1%	i	0%
COc1ccc(OCC(=O)N2CCN(c3nnc(-c4ccc(C)cc4)c4ccccc34)CC2)cc1	?	-6%	?	14%	5.2µM*	?
Cc1nnc(N/N=C/c2cc(C)n(-c3ccc(F)cc3)c2C)n1N	?	18%	i	?	i	23µM*
CCN1C(=O)[C@@H]2[C@H](C1=O)[C@@H]1C[C@H]3C(=O)N(CC)C(=O)[C@H]3[C@@H]3C1=C(C(=O)N1C(=O)OC(=NCC4CC4)[C@]31C)[C@@H]2C	1%	5%	i	29%	?	3%
Cc1ccc(C)c(N2N=C(C(=O)Nc3ccccc3N3CCCC3)CCC2=O)c1	?	?	i	21µM*	?	?
CC(C(=O)Nc1ccc(OCc2ccccc2)cc1)N1CCCC1 (stereo not given)	?	?	i	?	i	-19%
